Measured values from PubChem BioAssay (Tox21).
Inconclusive results are not listed. Where a call stands in place of a potency, no number is given. Active and inactive are the calls of the source. Unless noted, calls follow the shape of the dose curve; as a rule, active = well fitted curve in the direction sought with a large enough effect in the repeat runs; inconclusive = weak or mixed curves; inactive = no such curve, though single readings can be large; an effect the other way counts as inactive or inconclusive.

How the values were obtained:
[1] = target: Estrogen receptor beta (Homo sapiens) (UniProt Q92731); assay: qHTS assay to identify small molecule agonists of the estrogen receptor beta (ER-beta) signaling pathway (AID 1259377; active = well fitted activation curve with a large enough effect in the signal ratio in the repeat runs, not every such curve was filed as active; the % refers to the signal ratio)
Sequence of Estrogen receptor beta (Homo sapiens) (Q92731 whole entry, looked up): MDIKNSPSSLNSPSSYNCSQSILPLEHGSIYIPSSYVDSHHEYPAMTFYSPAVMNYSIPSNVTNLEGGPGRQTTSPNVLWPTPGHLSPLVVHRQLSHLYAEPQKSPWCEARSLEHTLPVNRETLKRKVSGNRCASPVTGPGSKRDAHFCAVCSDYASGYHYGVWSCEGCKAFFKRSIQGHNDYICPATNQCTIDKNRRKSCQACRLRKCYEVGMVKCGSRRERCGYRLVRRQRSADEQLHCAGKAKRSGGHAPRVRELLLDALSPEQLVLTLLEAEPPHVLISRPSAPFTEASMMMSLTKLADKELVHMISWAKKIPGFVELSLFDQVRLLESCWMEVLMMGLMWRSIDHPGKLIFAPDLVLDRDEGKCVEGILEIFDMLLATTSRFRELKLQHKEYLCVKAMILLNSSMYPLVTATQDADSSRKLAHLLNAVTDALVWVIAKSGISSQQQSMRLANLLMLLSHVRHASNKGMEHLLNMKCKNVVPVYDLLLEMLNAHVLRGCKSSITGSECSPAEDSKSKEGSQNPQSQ
How it was run: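 ER-beta-UAS-bla HEK293T (GripTite) cells carrying a UAS-driven beta-lactamase reporter, in medium with 2% charcoal-stripped FBS, were exposed to compounds for 16 hr at 37C; LiveBLAzer B/G FRET substrate was then added and fluorescence read after 2 hours at room temperature.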

[2] = target: Estrogen receptor beta (Homo sapiens) (UniProt Q92731); assay: qHTS assay to identify small molecule antagonists of the estrogen receptor beta (ER-beta) signaling pathway (AID 1259378; active = well fitted inhibition curve with a large enough effect in the signal ratio in the repeat runs, not every such curve was filed as active; the % refers to the signal ratio; also: potency is read from the fitted curve at half-maximal effect)
How it was run: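 ER-beta-UAS-bla HEK293T cells in 2% charcoal-stripped FBS medium treated with compound plus 1nM final 17-beta-estradiol for 16 hr at 37C. Beta-lactamase reporter read by FRET substrate fluorescence after 2 hours at room temperature.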

[3] = qHTS assay to identify small molecule agonists of the androgen receptor (AR) signaling pathway in the presence of an antagonist - cell viability counter screen (AID 1259379);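 also: MDA-kb2 human breast cancer cells carrying an MMTV luciferase reporter; series mostly up to about 92 µM; nearly all actives have a fitted effect of over 25% in size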
How it was run: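 Fluorescence from CellTiter-Fluor, added after 15 hr and read 1 hr later, gave cell viability. Cells were MDA-kb2 exposed to compounds (15 concentrations) in the presence of 3.0uM nilutamide at 37C, 0% CO2.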

[4] = qHTS assay to identify small molecule agonists of the estrogen receptor beta (ER-beta) signaling pathway - cell viability counter screen (AID 1259380); also: nearly all actives have a fitted effect of over 30% in size; also: potency is read from the fitted curve at half-maximal effect
How it was run: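 Same-well viability counter screen. Cells: ER-beta-UAS-bla HEK293T, plated 6 hr before compound, in 2% charcoal-stripped FBS. Compound exposure 16 hr, 37C; viability by CellTiter-Glo luminescence after 30 min at room temperature.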

[5] = target: Androgen receptor (Homo sapiens) (UniProt P10275); assay: qHTS assay to identify small molecule agonists of the androgen receptor (AR) signaling pathway in the presence of an antagonist (AID 1259381; calls by dose curve; also: nearly all actives have a fitted effect of over 15% in size; also: potency is read from the fitted curve at half-maximal effect)
Sequence of Androgen receptor (Homo sapiens) (P10275 whole entry, looked up): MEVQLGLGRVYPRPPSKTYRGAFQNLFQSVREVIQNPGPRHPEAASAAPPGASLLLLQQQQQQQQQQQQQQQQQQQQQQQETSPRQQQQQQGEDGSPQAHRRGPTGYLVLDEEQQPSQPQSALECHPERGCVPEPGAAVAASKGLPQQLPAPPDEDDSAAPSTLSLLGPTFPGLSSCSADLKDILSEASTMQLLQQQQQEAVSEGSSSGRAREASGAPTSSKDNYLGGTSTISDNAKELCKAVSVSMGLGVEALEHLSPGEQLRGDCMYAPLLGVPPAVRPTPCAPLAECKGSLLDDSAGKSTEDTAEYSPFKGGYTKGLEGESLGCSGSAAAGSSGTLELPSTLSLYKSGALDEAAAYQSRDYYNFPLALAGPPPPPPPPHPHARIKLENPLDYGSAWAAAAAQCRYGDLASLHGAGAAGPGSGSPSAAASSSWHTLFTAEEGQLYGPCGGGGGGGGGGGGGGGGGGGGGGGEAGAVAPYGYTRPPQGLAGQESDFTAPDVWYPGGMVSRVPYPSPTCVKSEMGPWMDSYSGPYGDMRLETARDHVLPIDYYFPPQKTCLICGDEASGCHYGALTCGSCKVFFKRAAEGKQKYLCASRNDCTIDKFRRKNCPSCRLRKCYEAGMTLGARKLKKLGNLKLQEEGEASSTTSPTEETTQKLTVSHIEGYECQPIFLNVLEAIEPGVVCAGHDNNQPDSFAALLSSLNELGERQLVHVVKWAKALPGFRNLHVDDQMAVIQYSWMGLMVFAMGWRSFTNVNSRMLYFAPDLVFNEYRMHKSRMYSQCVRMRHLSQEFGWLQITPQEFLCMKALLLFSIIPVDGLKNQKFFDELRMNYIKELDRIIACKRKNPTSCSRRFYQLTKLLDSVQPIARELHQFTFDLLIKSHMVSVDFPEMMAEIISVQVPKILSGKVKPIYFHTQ
How it was run: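 Cells are MDA-kb2 (human breast carcinoma, MMTV-luc, AR/GR responsive). Nilutamide is present at 3.0uM final throughout; compounds are added at 15 concentrations and incubated 16hr at 37C before ONE-Glo luminescence detection.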

[6] = target: Estrogen receptor (Homo sapiens) (UniProt P03372); assay: qHTS assay to identify small molecule agonists of the estrogen receptor alpha (ER-alpha) signaling pathway in the presence of an antagonist (AID 1259383; calls by dose curve; also: nearly all actives have a fitted effect of over 15% in size; also: potency is read from the fitted curve at half-maximal effect; as to activation: top concentration of the series differs between compounds)
Sequence of Estrogen receptor (Homo sapiens) (P03372 whole entry, looked up): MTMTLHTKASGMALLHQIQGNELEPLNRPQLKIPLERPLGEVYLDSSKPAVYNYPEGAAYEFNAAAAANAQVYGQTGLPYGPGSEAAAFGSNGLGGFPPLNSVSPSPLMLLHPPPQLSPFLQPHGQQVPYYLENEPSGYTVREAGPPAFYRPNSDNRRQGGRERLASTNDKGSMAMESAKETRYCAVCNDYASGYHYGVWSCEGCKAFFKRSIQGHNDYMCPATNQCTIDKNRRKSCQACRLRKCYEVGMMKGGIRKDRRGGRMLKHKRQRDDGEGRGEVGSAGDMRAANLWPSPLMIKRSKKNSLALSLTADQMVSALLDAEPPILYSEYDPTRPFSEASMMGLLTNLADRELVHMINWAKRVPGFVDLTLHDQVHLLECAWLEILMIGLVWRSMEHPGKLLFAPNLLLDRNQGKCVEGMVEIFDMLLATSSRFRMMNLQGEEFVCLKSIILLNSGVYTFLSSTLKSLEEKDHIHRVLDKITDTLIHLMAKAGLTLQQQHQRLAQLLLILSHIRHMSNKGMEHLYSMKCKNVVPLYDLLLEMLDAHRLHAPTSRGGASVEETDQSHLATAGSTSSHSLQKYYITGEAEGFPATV
How it was run: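 Cells are hormone-deprived for 5 days (charcoal-stripped FBS, no phenol red), plated for 24hr, spiked with 10.0nM ICI-182,780, then dosed at 15 concentrations. After 22hr at 37C, ONE-Glo luminescence reports ERE-luciferase activity.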

[7] = qHTS assay to identify small molecule agonists or antagonists of the thyroid stimulating hormone receptor (TSHR) signaling pathway - wild type cell line counter screen (AID 1259384; calls by dose curve)
How it was run: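 Wild-type Hek293 cells, 800/well, 18 h at 37C, then compound with Ro20-1724 for 30 min RT. cAMP by HTRF (cAMP-d2/anti-cAMP cryptate), 1 h RT, fluorescence read. 15 concentrations, triplicates.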

[8] = target: Thyrotropin receptor (Homo sapiens) (UniProt P16473); assay: qHTS assay to identify small molecule antagonists of the thyroid stimulating hormone receptor (TSHR) signaling pathway (AID 1259385; calls by dose curve; also: nearly all actives have a fitted effect of over 20% in size)
Sequence of Thyrotropin receptor (Homo sapiens) (P16473 whole entry, looked up): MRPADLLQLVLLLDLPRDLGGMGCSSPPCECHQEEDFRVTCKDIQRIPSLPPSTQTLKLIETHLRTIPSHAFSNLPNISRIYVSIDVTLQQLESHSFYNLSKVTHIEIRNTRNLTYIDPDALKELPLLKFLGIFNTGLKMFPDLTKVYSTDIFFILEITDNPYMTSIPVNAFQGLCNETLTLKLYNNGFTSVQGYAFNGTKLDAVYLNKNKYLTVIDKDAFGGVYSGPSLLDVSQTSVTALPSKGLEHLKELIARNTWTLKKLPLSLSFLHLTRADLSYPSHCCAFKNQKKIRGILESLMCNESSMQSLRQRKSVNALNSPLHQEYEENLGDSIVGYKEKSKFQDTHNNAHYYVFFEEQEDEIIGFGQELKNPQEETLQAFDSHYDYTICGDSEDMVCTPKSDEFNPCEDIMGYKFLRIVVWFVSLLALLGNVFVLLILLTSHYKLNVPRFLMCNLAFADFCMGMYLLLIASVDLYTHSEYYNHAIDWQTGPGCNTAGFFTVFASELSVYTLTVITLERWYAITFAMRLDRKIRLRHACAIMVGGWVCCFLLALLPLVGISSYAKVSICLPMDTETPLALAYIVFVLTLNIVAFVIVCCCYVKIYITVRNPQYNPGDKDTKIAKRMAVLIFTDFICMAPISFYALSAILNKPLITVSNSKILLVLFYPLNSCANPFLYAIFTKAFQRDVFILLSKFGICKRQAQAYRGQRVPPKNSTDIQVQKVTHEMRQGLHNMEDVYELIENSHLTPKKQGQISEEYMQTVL
How it was run: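 TSHR-HEK293 cells (800/well) plated 18 h, then compounds with Ro20-1724 and TSH at 1.5 ng/mL final, 30 min at room temperature. cAMP quantified by HTRF (cAMP-d2/anti-cAMP-cryptate, 1 h); 15 concentrations in triplicate.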

[9] = qHTS assay to identify small molecule agonists of the estrogen receptor alpha (ER-alpha) signaling pathway in the presence of an antagonist - cell viability counter screen (AID 1259386);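 also: series mostly up to about 92 µM; cells exposed to compounds for 22 h at 37 °C before the viability read; nearly all actives have a fitted effect of over 30% in size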
How it was run: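 Cells are starved of estrogens for 5 days in charcoal-stripped serum, seeded for 24hr and co-treated with ICI-182,780 (10.0nM final) and test compounds. After 22hr at 37C, viability is read as CellTiter-Fluor fluorescence.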

[10] = target: Progesterone receptor (Homo sapiens) (UniProt P06401); assay: qHTS assay to identify small molecule agonists of the progesterone receptor (PR) signaling pathway (AID 1346784; calls by dose curve; also: nearly all actives have a fitted effect of over 30% in size)
Sequence of Progesterone receptor (Homo sapiens) (P06401 whole entry, looked up): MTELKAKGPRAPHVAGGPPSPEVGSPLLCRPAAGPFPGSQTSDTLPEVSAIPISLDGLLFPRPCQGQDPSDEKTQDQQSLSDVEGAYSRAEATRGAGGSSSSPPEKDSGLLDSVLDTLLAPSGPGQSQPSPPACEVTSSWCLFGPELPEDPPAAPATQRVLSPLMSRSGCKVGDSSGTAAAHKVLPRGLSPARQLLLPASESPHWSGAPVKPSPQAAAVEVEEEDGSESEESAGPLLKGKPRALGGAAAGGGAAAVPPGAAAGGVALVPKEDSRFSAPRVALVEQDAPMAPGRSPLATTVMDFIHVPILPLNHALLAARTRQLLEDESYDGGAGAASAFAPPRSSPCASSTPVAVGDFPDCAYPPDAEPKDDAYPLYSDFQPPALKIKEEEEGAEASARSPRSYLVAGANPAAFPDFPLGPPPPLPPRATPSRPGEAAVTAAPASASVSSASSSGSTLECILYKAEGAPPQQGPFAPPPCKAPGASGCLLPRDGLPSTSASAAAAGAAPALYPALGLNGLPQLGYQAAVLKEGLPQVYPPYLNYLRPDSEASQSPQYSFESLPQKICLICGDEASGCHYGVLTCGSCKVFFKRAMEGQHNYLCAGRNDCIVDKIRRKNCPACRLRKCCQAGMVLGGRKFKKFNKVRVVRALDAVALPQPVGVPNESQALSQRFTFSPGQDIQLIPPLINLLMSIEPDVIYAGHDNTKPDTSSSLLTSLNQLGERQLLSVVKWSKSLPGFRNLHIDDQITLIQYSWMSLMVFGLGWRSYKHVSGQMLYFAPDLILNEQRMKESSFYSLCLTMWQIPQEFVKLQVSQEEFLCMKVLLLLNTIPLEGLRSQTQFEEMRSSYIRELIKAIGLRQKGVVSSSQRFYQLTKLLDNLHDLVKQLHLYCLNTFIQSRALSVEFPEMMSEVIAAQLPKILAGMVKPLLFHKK
How it was run: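 PR-UAS-bla HEK 293T cells carrying a UAS-driven beta-lactamase reporter were seeded in medium with 2% charcoal-stripped FBS, preincubated 6 hr at 37C, then exposed to compounds in DMSO for 16 hr; agonism was read by LiveBLAzer B/G FRET fluorescence.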

[11] = qHTS assay to identify small molecule antagonists of the progesterone receptor (PR) signaling pathway - cell viability counter screen (AID 1346798); also: series mostly up to about 92 µM; nearly all actives have a fitted effect of over 50% in size
How it was run: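 PR-UAS-bla HEK293T cells in medium with 2% charcoal-stripped FBS were treated with compounds plus R5020 for 16 hr at 37C. Cell viability was then read by CellTiter-Glo luminescence after 30 min at room temperature in the same wells.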

[12] = qHTS assay to identify small molecule agonists of the progesterone receptor (PR) signaling pathway - cell viability counter screen (AID 1346799; calls by dose curve; also: nearly all actives have a fitted effect of over 45% in size)
How it was run: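 PR-UAS-bla HEK293T cells, 3,000 per well in medium with 2% charcoal-stripped FBS, were preincubated 6 hr at 37C, then exposed to compounds for 16 hr; viability was read as CellTiter-Glo luminescence after 30 min at room temperature.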

[13] = qHTS assay to identify small molecule antagonists of the TGF-beta/Smad signaling pathway - cell viability counter screen (AID 1346824); also: nearly all actives have a fitted effect of over 50% in size
How it was run: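 SBE-bla HEK 293T cells, incubated overnight, then compound plus 0.25 ng/mL TGF-beta1 (stock added) for 5 hr at 37 C. Viability was read in the same wells by CellTiter-Glo luminescence after 30 min at room temperature.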

[14] = qHTS assay to identify small molecule agonists of the TGF-beta/Smad signaling pathway - cell viability counter screen (AID 1346829); also: top concentration of the series differs between compounds; nearly all actives have a fitted effect of over 45% in size
How it was run: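 Tox21 qHTS format: SBE-bla HEK 293T cells treated with DMSO-dissolved compounds for 5 hr; CellTiter-Glo luminescence after 30 min at room temperature.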

[15] = qHTS assay to identify small molecule agonists of the TGF-beta/Smad signaling pathway (AID 1346859; active = well fitted activation curve with a large enough effect in the signal ratio in the repeat runs, not every such curve was filed as active; the % refers to the signal ratio; also: series mostly up to about 77 µM)
How it was run: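 HEK 293T cells stably carrying a beta-lactamase reporter driven by the Smad binding element were seeded overnight, exposed to DMSO-dissolved compounds for 5 hr at 37 C, 5% CO2, then loaded with FRET substrate for 2 hr at room temperature.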

[16] = target: Thyrotropin-releasing hormone receptor (Homo sapiens) (UniProt P34981); assay: qHTS assay to identify small molecule antagonists of the thyrotropin-releasing hormone receptor (TRHR) signaling pathway (AID 1346877; active = well fitted inhibition curve with a large enough effect in the repeat runs, not every such curve was filed as active; also: series mostly up to about 51 µM)
Sequence of Thyrotropin-releasing hormone receptor (Homo sapiens) (P34981 whole entry, looked up): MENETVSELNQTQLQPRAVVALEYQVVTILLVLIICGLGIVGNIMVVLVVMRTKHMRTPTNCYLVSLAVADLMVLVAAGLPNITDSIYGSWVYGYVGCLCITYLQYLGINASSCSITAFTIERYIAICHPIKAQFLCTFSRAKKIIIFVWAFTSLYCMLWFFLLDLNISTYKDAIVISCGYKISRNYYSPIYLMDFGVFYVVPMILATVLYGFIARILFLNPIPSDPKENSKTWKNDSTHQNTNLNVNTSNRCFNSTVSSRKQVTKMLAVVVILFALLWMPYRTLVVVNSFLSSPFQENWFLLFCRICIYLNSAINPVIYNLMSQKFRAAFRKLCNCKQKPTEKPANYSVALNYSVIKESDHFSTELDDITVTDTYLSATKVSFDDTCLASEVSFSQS
How it was run: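 Cells (TRHR-HEK293) are plated and kept 18 h at 37 °C/5% CO2. A calcium-sensitive dye is added for 2 h, compound follows for 5 min at room temperature, and TRH is then given at 1 nM final.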

[17] = target: Thyrotropin-releasing hormone receptor (Homo sapiens) (UniProt P34981); assay: qHTS assay to identify small molecule agonists of the thyrotropin-releasing hormone receptor (TRHR) signaling pathway (AID 1346891; calls by dose curve; also: series mostly up to about 58 µM)
How it was run: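 TRHR-expressing HEK293 cells were plated 18 h at 37 °C/5% CO2, loaded with calcium dye 2 h at 37 °C, then given compound in DMSO; fluorescence was read kinetically for 3 min at 1 s intervals.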

[18] = Human pregnane X receptor (PXR) small molecule agonists, qHTS cell viability counter screen (AID 1346977); also: nearly all actives have a fitted effect of over 50% in size
How it was run: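 PXR-Luc HepG2 cells in medium with 5% charcoal-stripped FBS were pre-incubated 5hr, then exposed to compounds for 24hr at 37C. Viability was read in the same wells by CellTiter-Fluor fluorescence, reagent added after 23hr with a 1hr incubation.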

[19] = qHTS assay to identify small molecule antagonists of the estrogen receptor beta (ER-beta) signaling pathway - cell viability counter screen (AID 1259382); also: series mostly up to about 92 µM; nearly all actives have a fitted effect of over 55% in size
How it was run: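 Following a 6 hr plating period, HEK293T cells carrying a UAS-driven beta-lactamase reporter under ER-beta control received compounds and 1nM E2 (final). After 16 hr at 37C and 2 hr substrate loading, CellTiter-Glo luminescence indicated viability.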

[20] = target: Progesterone receptor (Homo sapiens) (UniProt P06401); assay: qHTS assay to identify small molecule antagonists of the progesterone receptor (PR) signaling pathway (AID 1346795; active = well fitted inhibition curve with a large enough effect in the signal ratio in the repeat runs, not every such curve was filed as active; the % refers to the signal ratio; also: potency is read from the fitted curve at half-maximal effect)
How it was run: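 PR-UAS-bla HEK293T cells carrying a UAS-driven beta-lactamase reporter were plated in medium with 2% charcoal-stripped FBS and rested 6 hr at 37C. Compounds were added with 1 nM R5020 (final) for 16 hr, then FRET substrate loaded 2 hr at room temperature.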

Row | SMILES | Potency [1] | Potency [2] | Potency [3] | Potency [4] | Potency [5] | Potency [6] | outcome [7] | Potency [8] | Potency [9] | Potency [10] | Potency [11] | Potency [12] | Potency [13] | Potency [14] | outcome [15] | Potency [16] | Potency [17] | Potency [18] | Potency [19] | Potency [20]
1 | CC(O)C#N (stereo unspecified) | inactive | inactive | inactive | inactive | inactive | inactive | inactive | inactive | inactive | inactive | inactive | inactive | inactive | inactive | inactive | inactive | inactive | inactive | – | –
2 | CC(C)(COCC1CO1)COCC1CO1 (stereo unspecified) | inactive | inactive | inactive | inactive | – | inactive | inactive | inactive | inactive | inactive | inactive | inactive | inactive | inactive | inactive | inactive | inactive | inactive | inactive | inactive
3 | Clc1ccc(-c2ccccc2)cc1 | inactive | inactive | inactive | inactive | – | inactive | inactive | inactive | inactive | inactive | inactive | inactive | inactive | inactive | – | inactive | inactive | inactive | inactive | inactive
4 | O=[N+]([O-])c1cc(Cl)ccc1Cl | inactive | inactive | inactive | inactive | inactive | inactive | inactive | inactive | inactive | inactive | inactive | inactive | inactive | inactive | inactive | inactive | inactive | inactive | inactive | inactive
5 | Cc1ccc(C(=O)Cl)cc1 | inactive | inactive | inactive | inactive | inactive | inactive | inactive | inactive | inactive | inactive | inactive | inactive | inactive | inactive | inactive | inactive | inactive | inactive | inactive | inactive
6 | CCC(C)c1cc(C(C)(C)C)cc(-n2nc3ccccc3n2)c1O (stereo unspecified) | inactive | inactive | inactive | inactive | inactive | – | – | – | inactive | inactive | inactive | – | inactive | inactive | inactive | inactive | inactive | inactive | – | –
7 | CC(C)CBr | inactive | inactive | inactive | inactive | 386 nM (active) | inactive | inactive | inactive | inactive | inactive | inactive | inactive | inactive | – | inactive | inactive | inactive | inactive | inactive | –
8 | ClC(Cl)=C(Cl)Cl | inactive | inactive | inactive | inactive | – | – | inactive | inactive | inactive | inactive | inactive | inactive | inactive | inactive | inactive | inactive | inactive | inactive | inactive | inactive
9 | N#CCc1ccc(Cl)cc1 | inactive | inactive | inactive | inactive | – | inactive | – | – | inactive | inactive | inactive | inactive | inactive | inactive | inactive | inactive | inactive | inactive | inactive | inactive
10 | ClC1=C(Cl)[C@]2(Cl)[C@@H]3[C@@H](Cl)[C@H](Cl)C[C@@H]3[C@@]1(Cl)C2(Cl)Cl | inactive | inactive | inactive | inactive | inactive | inactive | – | – | inactive | inactive | inactive | inactive | inactive | inactive | – | inactive | inactive | inactive | inactive | inactive
11 | Nc1ccccc1C(=O)OC/C=C/c1ccccc1 | inactive | 48.7 µM (active) | inactive | 21.7 µM (active) | – | 12.2 µM (active) | inactive | inactive | inactive | – | inactive | inactive | inactive | – | inactive | inactive | inactive | inactive | inactive | 27.4 µM (active)
12 | Fc1cccc(Cl)c1CCl | inactive | inactive | inactive | inactive | – | inactive | inactive | inactive | inactive | inactive | inactive | inactive | inactive | inactive | – | inactive | inactive | inactive | inactive | inactive
13 | Cc1ccc(CCl)cc1 | inactive | inactive | inactive | inactive | inactive | inactive | inactive | inactive | inactive | inactive | inactive | – | inactive | inactive | inactive | – | – | inactive | – | –
14 | Cc1cc(C)c(C2=C(OC(=O)CC(C)(C)C)C3(CCCC3)OC2=O)c(C)c1 | inactive | inactive | inactive | inactive | – | inactive | – | – | inactive | – | inactive | inactive | inactive | inactive | – | – | – | inactive | inactive | –
